Apoptosis data for one molecule are collected here from PubChem BioAssay AID624396 (The Scripps Research Institute Molecular Screening Center, 2012).

Molecules are shown by their SMILES. The source made the active and inactive calls.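 The calls were made as follows: active = over 15% of cells apoptotic at 25 µM, or half-maximal dose of 10 µM or lower; inactive = the rest.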

The test system of the experiment is BCL2 1863. The experiment is described as follows: pro-apoptotic nuclear morphology in cancer cells – imaging, DAPI staining, cell line panel, probe, mechanism study for MCL1-BIM inhibitor project, late-stage follow-up (AID 624396). The note with it: at 25 µM, stronger effect = higher value.

For `CCN1CCN(C(c2ccc(C(F)(F)F)cc2)c2ccc3cccnc3c2O)CC1` (stereo unspecified), the apoptosis was 21% (active).
